Records with an inconclusive call do not appear. Calls of active or inactive are those of the source. Rule for the calls, unless noted: active = hit-call score of the fitted dose curve at least 0.9, where 1 is the maximum; inconclusive = response in the unintended direction; inactive = score below 0.9.
How the values were obtained:
[1] = TOX21_p53_BLA_p2_viability: Viability Assessment in the Tox21 HCT-116 p53 Agonism Beta-lactamase Assay, Phase 2 (AID 2283591);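 note: compound exposure lasted 16 h at 37 °C; actives lower the ATP signal meaning cytotoxicity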
Outline: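 HCT-116 p53-bla cells (4000/well) rested 5 h at 37C, then received compounds in DMSO (217-fold dilution) for 16 h at 37C, 5% CO2. After the CCF4 read, CellTiter-Glo was added; ATP luminescence was read after 30 min at room temperature.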

[2] = biological target: Cellular tumor antigen p53 (Homo sapiens) (UniProt P04637); assay: TOX21_p53_BLA_p2_ratio: Tox21 HCT-116 p53 Agonism Beta-lactamase Assay, Ratio, Phase 2 (AID 2283592)
Outline: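 Human colon HCT116 cells with an inducible p53 beta-lactamase reporter are exposed to test chemicals for 16 h at 37C. Reporter induction is read as the 460/530 nm emission ratio after CCF4-AM loading, normalized to DMSO.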

[3] = TOX21_p53_BLA_p3_viability: Viability Assessment in the Tox21 HCT-116 p53 Agonism Beta-lactamase Assay, Phase 3 (AID 2283593);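 note: cells exposed to compound for 16 h before reading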
Outline: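 HCT-116 cells (4000/well) rested 5 h at 37C, then got DMSO compounds by pin tool (217-fold dilution) for 16 h at 37C, 5% CO2. After the bla read, CellTiter-Glo was added and luminescence read at 30 min, room temperature.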

[4] = biological target: Cellular tumor antigen p53 (Homo sapiens) (UniProt P04637); assay: TOX21_p53_BLA_p3_ratio: Tox21 HCT-116 p53 Agonism Beta-lactamase Assay, Ratio, Phase 3 (AID 2283596)
Outline: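 HCT116 p53-bla cells (4000/well) given compound in DMSO (217-fold dilution) after 5 h, incubated 16 h at 37C. CCF4-AM substrate 2 h at room temperature; 460/530 nm emission ratio, gain fitted against DMSO.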

[5] = TOX21_p53_BLA_p4_viability: Viability Assessment in the Tox21 HCT-116 p53 Agonism Beta-lactamase Assay, Phase 4 (AID 2283597);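 note: hits lower the luminescence signal meaning cytotoxicity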
Outline: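 Luminescent ATP readout (CellTiter-Glo, 30 min, room temperature) in the same wells as the p53 bla ratio. HCT116 cells were treated for 16 h at 37C with DMSO-dissolved compounds.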

[6] = biological target: Cellular tumor antigen p53 (Homo sapiens) (UniProt P04637); assay: TOX21_p53_BLA_p5_ratio: Tox21 HCT-116 p53 Agonism Beta-lactamase Assay, Ratio, Phase 5 (AID 2283599)
Outline: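 HCT-116 cells carrying a p53-inducible beta-lactamase reporter were seeded at 4000 cells/well and dosed after 5 h with compound in DMSO (217-fold dilution). After 16 h at 37C, CCF4-AM substrate was added for 2 h, and the 460/530 nm emission ratio was scored as gain-of-signal versus DMSO.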

[7] = TOX21_p53_BLA_p5_viability: Viability Assessment in the Tox21 HCT-116 p53 Agonism Beta-lactamase Assay, Phase 5 (AID 2283600)
Outline: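 Seeded cells (4000/well) settle 5 h before compound addition. Plates then incubate 16 h at 37C, receive FRET substrate for 2 h, and finally CellTiter-Glo, with luminescence measured after a 30 min room-temperature incubation.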

[8] = biological target: Cellular tumor antigen p53 (Homo sapiens) (UniProt P04637); assay: TOX21_p53_BLA_p4_ratio: Tox21 HCT-116 p53 Agonism Beta-lactamase Assay, Ratio, Phase 4 (AID 2283601)
Outline: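 HCT116 cells carrying an inducible beta-lactamase reporter were plated at 4000 cells/well, rested 5 h, then exposed to compounds in DMSO (217-fold dilution) for 16 h at 37C. CCF4-AM substrate was loaded 2 h at room temperature; 460/530 nm emission ratio scored gain-of-signal versus DMSO.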

[9] = biological target: Thyroid hormone receptor alpha (Rattus norvegicus) + Thyroid hormone receptor beta (Rattus norvegicus) (UniProt P18113+P63059); assay: TOX21_TR_LUC_GH3_Agonist_Followup: Tox21 GH3 Thyroid Hormone Receptor Agonism Luciferase Follow-Up Assay (AID 2283939)
Outline: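 Rat GH3 cells (1,500/well) in serum-free assay medium, treated with 15-point series, 92 uM to 5 nM final, for 24 h at 37C. Luciferase via ONE-Glo luminescence; gain of signal fitted against DMSO, T3 positive control.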

[10] = biological target: THRA (gene 7067) (UniProt P10827); assay: TOX21_TRA_COA_Agonist_Followup_ratio: Tox21 Thyroid Hormone Receptor alpha Agonism through Coactivator Recruitment Follow-Up Assay, Ratio (AID 2283948; active = hit-call score of the fitted dose curve at least 0.9, where 1 is the maximum; inactive = score below 0.9)
Outline: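 Agonist-mode biochemical TR-FRET with TRα LBD and SRC-2 coactivator peptide; activity expressed as percent of T3 response over DMSO baseline.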

[11] = biological target: THRB (gene 7068) (UniProt P10828); assay: TOX21_TRB_BLA_Agonist_Followup_ratio: Tox21 Thyroid Hormone Receptor beta Agonism Beta-lactamase (BLA) Follow-Up Assay, Ratio (AID 2283954)
Outline: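 Human TRβ LBD–GAL4 DBD fusion in GeneBLAzer UAS-bla HEK293T cells; 11 concentrations in triplicate, 18 h at 37°C/5% CO2, T3 as agonist control. CCF4-AM substrate 2 h at room temperature; 460:530 nm ratio fitted for gain of signal versus DMSO.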

[12] = biological target: THRB (gene 7068) (UniProt P10828); assay: TOX21_TRB_COA_Agonist_Followup_ratio: Tox21 Thyroid Hormone Receptor beta Agonism through Coactivator Recruitment Follow-Up Assay, Ratio (AID 2283963; active = hit-call score of the fitted dose curve at least 0.9, where 1 is the maximum; inactive = score below 0.9)
Outline: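 Agonism is measured as coactivator recruitment in a purified-protein TR-FRET format, using GST-TRβ LBD at 5.0 nM, fluorescein-SRC-2 peptide at 200 nM and Tb-labeled anti-GST antibody at 2 nM. Values are 520:495 nm ratios relative to DMSO (0%) and T3 (100%).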

[13] = biological target: Retinoic acid receptor RXR-alpha (Homo sapiens) (UniProt P19793); assay: TOX21_TR_RXR_BLA_Agonist_Followup_ratio: Tox21 Thyroid Hormone Receptor beta Retinoid X Receptor alpha (RXRa) Agonism Beta-lactamase (BLA) Follow-Up Assay, Ratio (AID 2283968)
Outline: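 RXRa-UAS-bla HEK293T cells, 5 h attachment at 37C/5% CO2, then 11 concentrations in triplicate for 16 h; 9-cis retinoic acid positive control. FRET-B/GCCF4-AM substrate 2 h at room temperature; 460:530 nm ratio, fitted for gain versus DMSO.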

[14] = TOX21_TR_RXR_BLA_Agonist_Followup_viability: Viability Assessment in the Tox21 Thyroid Hormone Receptor beta Retinoid X Receptor alpha (RXRa) Agonism Beta-lactamase (BLA) Follow-Up Assay (AID 2283970)
Outline: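 RXRa-UAS-bla HEK293T cells, 2,500/well in phenol red-free DMEM with 2% charcoal-stripped FBS, dosed for 16 h at 37C. Viability measured by CellTiter-Glo ATP luminescence; fitted bidirectionally against DMSO baseline, loss of signal indicating cytotoxicity.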

Measured: AC50

Sequence of Cellular tumor antigen p53 (Homo sapiens) (P04637 whole entry, looked up): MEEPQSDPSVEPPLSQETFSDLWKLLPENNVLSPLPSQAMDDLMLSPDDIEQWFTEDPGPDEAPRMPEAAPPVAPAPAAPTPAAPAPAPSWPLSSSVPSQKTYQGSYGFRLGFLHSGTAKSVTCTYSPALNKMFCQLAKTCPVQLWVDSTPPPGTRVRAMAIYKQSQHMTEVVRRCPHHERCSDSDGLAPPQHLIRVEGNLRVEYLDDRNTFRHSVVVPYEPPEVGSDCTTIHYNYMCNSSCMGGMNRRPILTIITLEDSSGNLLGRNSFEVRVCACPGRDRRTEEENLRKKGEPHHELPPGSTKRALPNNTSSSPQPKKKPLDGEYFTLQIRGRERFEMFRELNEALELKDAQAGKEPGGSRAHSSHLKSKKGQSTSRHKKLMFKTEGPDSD
Sequence of THRB (gene 7068) (P10828 whole entry, looked up, the tested form may be a part): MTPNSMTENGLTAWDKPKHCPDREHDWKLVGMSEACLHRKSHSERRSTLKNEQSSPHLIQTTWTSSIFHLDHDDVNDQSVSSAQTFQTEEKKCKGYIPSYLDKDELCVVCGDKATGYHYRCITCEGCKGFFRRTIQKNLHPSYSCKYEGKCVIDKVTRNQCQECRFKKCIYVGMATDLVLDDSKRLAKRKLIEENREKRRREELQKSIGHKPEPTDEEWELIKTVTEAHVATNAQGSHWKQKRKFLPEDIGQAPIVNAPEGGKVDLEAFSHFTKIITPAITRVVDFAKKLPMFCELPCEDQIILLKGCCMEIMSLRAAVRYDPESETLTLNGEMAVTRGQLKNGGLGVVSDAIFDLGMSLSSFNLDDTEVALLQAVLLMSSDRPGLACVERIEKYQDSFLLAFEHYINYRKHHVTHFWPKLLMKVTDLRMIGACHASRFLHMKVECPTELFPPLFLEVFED
Sequence of THRA (gene 7067) (P10827 whole entry, looked up, the tested form may be a part): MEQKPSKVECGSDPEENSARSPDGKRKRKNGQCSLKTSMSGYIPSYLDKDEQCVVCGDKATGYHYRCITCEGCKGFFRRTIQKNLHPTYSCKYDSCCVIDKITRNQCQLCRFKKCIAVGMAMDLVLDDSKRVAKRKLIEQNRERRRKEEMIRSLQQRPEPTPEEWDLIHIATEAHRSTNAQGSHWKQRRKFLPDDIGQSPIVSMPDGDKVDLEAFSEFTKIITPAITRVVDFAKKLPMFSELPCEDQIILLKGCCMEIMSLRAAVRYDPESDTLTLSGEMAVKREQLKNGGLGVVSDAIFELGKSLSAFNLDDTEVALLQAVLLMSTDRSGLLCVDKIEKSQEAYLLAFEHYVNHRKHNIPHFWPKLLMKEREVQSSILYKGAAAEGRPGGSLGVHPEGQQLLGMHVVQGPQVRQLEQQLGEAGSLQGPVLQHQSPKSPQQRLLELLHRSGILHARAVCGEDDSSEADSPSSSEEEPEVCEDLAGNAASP
Sequence of Retinoic acid receptor RXR-alpha (Homo sapiens) (P19793 whole entry, looked up): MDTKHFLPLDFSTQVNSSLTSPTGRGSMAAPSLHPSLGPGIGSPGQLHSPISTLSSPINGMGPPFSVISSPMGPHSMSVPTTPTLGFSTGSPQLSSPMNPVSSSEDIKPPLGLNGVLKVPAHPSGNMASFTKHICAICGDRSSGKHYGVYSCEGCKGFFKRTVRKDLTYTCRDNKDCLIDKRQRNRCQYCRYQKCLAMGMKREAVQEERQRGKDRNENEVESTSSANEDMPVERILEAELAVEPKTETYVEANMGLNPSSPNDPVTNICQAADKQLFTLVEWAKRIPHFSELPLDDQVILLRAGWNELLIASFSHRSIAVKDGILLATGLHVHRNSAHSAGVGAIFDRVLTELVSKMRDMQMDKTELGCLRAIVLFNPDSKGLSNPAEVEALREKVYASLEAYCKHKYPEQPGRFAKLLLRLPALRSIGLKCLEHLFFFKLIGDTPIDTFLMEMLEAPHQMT
Sequence of Thyroid hormone receptor alpha (Rattus norvegicus) + Thyroid hormone receptor beta (Rattus norvegicus) (P63059 whole entry, looked up): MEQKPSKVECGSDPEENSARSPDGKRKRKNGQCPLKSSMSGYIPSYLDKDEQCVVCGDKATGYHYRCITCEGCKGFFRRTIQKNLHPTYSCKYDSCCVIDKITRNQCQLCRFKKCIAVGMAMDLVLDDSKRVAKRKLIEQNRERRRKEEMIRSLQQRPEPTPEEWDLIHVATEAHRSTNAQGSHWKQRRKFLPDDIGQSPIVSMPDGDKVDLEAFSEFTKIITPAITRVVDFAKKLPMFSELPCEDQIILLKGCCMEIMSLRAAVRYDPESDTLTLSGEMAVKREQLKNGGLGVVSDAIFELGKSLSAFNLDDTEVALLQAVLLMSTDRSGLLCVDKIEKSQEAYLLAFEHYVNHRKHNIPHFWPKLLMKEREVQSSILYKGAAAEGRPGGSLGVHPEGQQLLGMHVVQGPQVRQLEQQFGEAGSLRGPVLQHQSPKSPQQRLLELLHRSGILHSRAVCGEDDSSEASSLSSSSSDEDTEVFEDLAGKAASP
Sequence of Thyroid hormone receptor alpha (Rattus norvegicus) + Thyroid hormone receptor beta (Rattus norvegicus) (P18113 whole entry, looked up): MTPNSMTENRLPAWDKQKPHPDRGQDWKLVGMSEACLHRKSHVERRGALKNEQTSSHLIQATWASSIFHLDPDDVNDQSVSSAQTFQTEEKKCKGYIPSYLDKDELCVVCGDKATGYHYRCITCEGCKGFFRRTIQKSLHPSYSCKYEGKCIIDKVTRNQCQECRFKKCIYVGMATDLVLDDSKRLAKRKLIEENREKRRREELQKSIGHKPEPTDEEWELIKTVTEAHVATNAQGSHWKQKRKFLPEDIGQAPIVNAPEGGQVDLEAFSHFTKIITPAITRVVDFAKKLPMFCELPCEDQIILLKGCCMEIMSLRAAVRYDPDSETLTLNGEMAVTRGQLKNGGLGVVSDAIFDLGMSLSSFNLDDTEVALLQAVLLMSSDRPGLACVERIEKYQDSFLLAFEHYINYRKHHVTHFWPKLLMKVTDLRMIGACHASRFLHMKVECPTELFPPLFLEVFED

CC(C)(C)CC(C)(C)c1ccc(O)c(Cc2ccc(Cl)cc2Cl)c1
active: [1] 23 µM | [2] 35.4 µM | [3] 20.1 µM | [4] 30.9 µM | [5] 10.9 µM | [6] 28.1 µM | [7] 13.8 µM | [9] 2.83 µM | [10] 12.1 µM | [12] 12.2 µM
inactive: [8] | [11] | [13] | [14]
